Here are results for 17 compounds from PubChem BioAssay (NCATS).

The source made the active and inactive calls.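 The calls were made as follows: active = compounds whose dose series gives a full or clear partial fitted curve of increased nuclear translocation; inconclusive = weak partial curve or effect only at the top dose; inactive = no dose-dependent translocation response.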 Some results are limits rather than exact numbers.
Potency is read from the fitted curve at half-maximal effect.

Chain of Glucocorticoid receptor (Homo sapiens) (P04150 whole entry, looked up): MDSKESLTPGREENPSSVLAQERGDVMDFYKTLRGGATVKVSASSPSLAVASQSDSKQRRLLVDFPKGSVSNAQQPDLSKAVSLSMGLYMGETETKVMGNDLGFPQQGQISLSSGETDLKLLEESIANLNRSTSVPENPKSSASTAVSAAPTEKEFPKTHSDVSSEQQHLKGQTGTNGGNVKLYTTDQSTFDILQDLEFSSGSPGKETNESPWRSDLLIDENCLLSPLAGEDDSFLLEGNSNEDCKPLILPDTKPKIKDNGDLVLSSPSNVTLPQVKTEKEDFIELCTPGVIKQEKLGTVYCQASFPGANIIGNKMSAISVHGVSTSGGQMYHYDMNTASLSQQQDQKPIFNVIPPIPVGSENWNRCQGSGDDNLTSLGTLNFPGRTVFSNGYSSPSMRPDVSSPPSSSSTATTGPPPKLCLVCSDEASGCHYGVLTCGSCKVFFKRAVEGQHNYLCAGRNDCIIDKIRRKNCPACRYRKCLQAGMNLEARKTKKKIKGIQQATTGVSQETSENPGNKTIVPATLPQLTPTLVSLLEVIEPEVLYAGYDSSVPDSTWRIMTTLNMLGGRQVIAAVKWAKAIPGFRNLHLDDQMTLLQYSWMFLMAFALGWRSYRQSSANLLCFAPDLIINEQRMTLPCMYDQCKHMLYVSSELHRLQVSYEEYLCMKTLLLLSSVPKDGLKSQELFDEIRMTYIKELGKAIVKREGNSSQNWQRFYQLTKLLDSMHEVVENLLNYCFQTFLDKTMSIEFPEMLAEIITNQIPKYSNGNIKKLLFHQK

The experiment concerns the target Glucocorticoid receptor (Homo sapiens) (UniProt P04150). Put plainly: GR-GFP Redistribution (AID 450). The conditions noted are these: U2OS GR-GFP nuclear translocation, laser cytometry, 2 h.
Take `O=C(O)[C@H](Cc1ccccc1)N1C(=O)c2ccccc2C1=O`: the Potency is > 46 µM (inactive).
For `COC(=O)c1cc(=O)[nH]c(=O)[nH]1` the value was > 46 µM (inactive); for `O=C1CCC[C@H]1C(=O)Nc1ccc2ccccc2c1`, > 46 µM (inactive); for `COCCn1c(=O)cnc2cnc(N3CCNCC3)nc21`, > 9.22 µM (inactive).
Turning to `N[C@@H](CNO)C(=O)O`, the Potency was > 46 µM (inactive).
The result for `C[C@@H](SCc1ccccc1)C(=O)O` reads > 46 µM (inactive).
On to `C[N+](C)(C)CC(=O)N/N=C\c1c(O)ccc2ccccc12`, for which the Potency was > 46 µM (inactive).
The result for `O=C(O)CCn1cnc2c(=S)nc[nH]c21` reads > 46 µM (inactive); that for `CCOC(=O)c1c(O)[nH]c(=O)c(CC)c1C`, > 46 µM (inactive); that for `Nc1ccc(Cc2ccc(N)c(C(=O)O)c2)cc1C(=O)O`, > 46 µM (inactive).
The result for `O=S(=O)(c1ccccc1)N1CCN(S(=O)(=O)c2ccccc2)c2ccccc21` reads > 46 µM (inactive).
Regarding `CN1[C@@H](c2ccccc2)CC(=NO)C[C@H]1c1ccccc1`, the Potency was > 46 µM (inactive).
The result for `CC(C)[C@@H](C(=O)O)N1C(=O)c2ccccc2C1=O` reads > 46 µM (inactive); that for `O=c1c2ccccc2c2ccccc2c(=O)n1-c1cc2c3ccccc3ccc2c2ccccc12`, > 46 µM (inactive); that for `O=C(O)c1cncc(C(=O)O)c1`, > 46 µM (inactive).
Regarding `CC(C)=C[C@H]1[C@@H](COC(=O)c2cc3c(cc2Cl)OCO3)C1(C)C`, the Potency is > 46 µM (inactive).
The result for `O=C(O)CCCSc1nc2ccccc2s1` reads > 46 µM (inactive).
